In PubChem BioAssay (Tox21):
Several values for one entry are separate records, joined by “and”; a condition that tells them apart may be missing. Equal entries are not always repeated. Inconclusive results are not listed. More than one record can exist for a structure, and the calls need not agree. Activity calls are given as the source filed them. Calls follow the shape of the dose curve; as a rule, active = well fitted curve in the direction sought with a large enough effect in the repeat runs; inconclusive = weak or mixed curves; inactive = no such curve, though single readings can be large; an effect the other way counts as inactive or inconclusive.

Assays:
[1] = qHTS RealTime-Glo MT Cell Viability Assay in HepG2 cells - 40 hour (AID 1224870); also: nearly all actives have a fitted effect of over 50% in size
Summary of the method: (§1)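 HepG2 cells (600/well) mixed with RealTime-Glo MT reagent, settled 5 h at 37 C/5% CO2 before compound addition. Nonlytic NanoLuc luminescence from viable-cell prosubstrate reduction read repeatedly during 40 h treatment at 37 C.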

[2] = A CellTox Green Cytotoxicity Assay to monitor cytotoxicity in HEK293 cells - 40 hour (AID 1224871); also: nearly all actives have a fitted effect of over 45% in size; also: potency is read from the fitted curve at half-maximal effect
Summary of the method: (§2)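 HEK293 cells, 600/well, were preincubated 5 hours and then exposed to compounds at 37 C for up to 40 hours. A cell-impermeant cyanine dye staining dead-cell DNA was read by fluorescence at 0, 8, 16, 24, 32 and 40 h time points.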

[3] = qHTS RealTime-Glo MT Cell Viability Assay in HEK293 cells - 16 hour (AID 1224872); also: nearly all actives have a fitted effect of over 50% in size; also: potency is read from the fitted curve at half-maximal effect
Summary of the method: (§3)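 Viability tracked continuously by luminescence as live cells reduce a prosubstrate for NanoLuc; HEK293 cells preincubated 5 h, compound-treated at 37 C, and read at 0, 8, 16, 24, 32 and 40 h.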

[4] = qHTS RealTime-Glo MT Cell Viability Assay in HepG2 cells - 8 hour (AID 1224873); also: nearly all actives have a fitted effect of over 55% in size
Summary of the method: as §1

[5] = qHTS RealTime-Glo MT Cell Viability Assay in HEK293 cells - 40 hour (AID 1224874); conditions: RealTime-Glo luminescence; max response: stronger effect = lower value; also: nearly all actives have a fitted effect of over 50% in size; also: potency is read from the fitted curve at half-maximal effect
Summary of the method: (§4)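 600 cells/well were plated with the nonlytic NanoLuc/prosubstrate reagent, pre-incubated 5 h, then given 23 nL of compound in DMSO. Incubation at 37 C for 40 h, with luminescence from viable-cell-reduced substrate read repeatedly from 0 h.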

[6] = A CellTox Green Cytotoxicity Assay to monitor cytotoxicity in HEK293 cells - 24 hour (AID 1224875); also: nearly all actives have a fitted effect of over 45% in size; also: potency is read from the fitted curve at half-maximal effect
Summary of the method: as §2

[7] = A CellTox Green Cytotoxicity Assay to monitor cytotoxicity in HepG2 cells - 16 hour (AID 1224876); also: nearly all actives have a fitted effect of over 45% in size; also: potency is read from the fitted curve at half-maximal effect
Summary of the method: (§5)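 HepG2 cells, 600/well, preincubated 5 h with CellTox Green dye, then exposed to Tox21 compounds in DMSO at 37 C for up to 40 h. Dead-cell DNA fluorescence read at the indicated time point.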

[8] = qHTS RealTime-Glo MT Cell Viability Assay in HepG2 cells - 32 hour (AID 1224877); also: nearly all actives have a fitted effect of over 55% in size
Summary of the method: (§6)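 Viability was tracked continuously by NanoLuc luminescence from prosubstrate reduced by living HepG2 cells, at successive time points over 40 h of compound exposure. Cells with reagent were preincubated 5 h at 37 °C before compound addition.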

[9] = A CellTox Green Cytotoxicity Assay to monitor cytotoxicity in HepG2 cells - 24 hour (AID 1224878); also: nearly all actives have a fitted effect of over 45% in size; also: potency is read from the fitted curve at half-maximal effect
Summary of the method: as §5

[10] = A CellTox Green Cytotoxicity Assay to monitor cytotoxicity in HepG2 cells - 40 hour (AID 1224879); also: nearly all actives have a fitted effect of over 40% in size; also: potency is read from the fitted curve at half-maximal effect
Summary of the method: as §5

[11] = qHTS RealTime-Glo MT Cell Viability Assay in HEK293 cells - 0 hour (AID 1224880)
Summary of the method: as §4

[12] = A CellTox Green Cytotoxicity Assay to monitor cytotoxicity in HEK293 cells - 32 hour (AID 1224881); also: nearly all actives have a fitted effect of over 40% in size; also: potency is read from the fitted curve at half-maximal effect
Summary of the method: as §2

[13] = A CellTox Green Cytotoxicity Assay to monitor cytotoxicity in HepG2 cells - 0 hour (AID 1224882); also: nearly all actives have a fitted effect of over 35% in size; also: potency is read from the fitted curve at half-maximal effect
Summary of the method: as §5

[14] = A CellTox Green Cytotoxicity Assay to monitor cytotoxicity in HepG2 cells - 32 hour (AID 1224883); also: nearly all actives have a fitted effect of over 50% in size; also: potency is read from the fitted curve at half-maximal effect
Summary of the method: as §5

[15] = A CellTox Green Cytotoxicity Assay to monitor cytotoxicity in HEK293 cells - 8 hour (AID 1224884); also: nearly all actives have a fitted effect of over 35% in size; also: potency is read from the fitted curve at half-maximal effect
Summary of the method: as §2

[16] = qHTS RealTime-Glo MT Cell Viability Assay in HEK293 cells - 24 hour (AID 1224886); also: nearly all actives have a fitted effect of over 50% in size; also: potency is read from the fitted curve at half-maximal effect
Summary of the method: as §3

[17] = qHTS RealTime-Glo MT Cell Viability Assay in HEK293 cells - 8 hour (AID 1224887); also: nearly all actives have a fitted effect of over 50% in size; also: potency is read from the fitted curve at half-maximal effect
Summary of the method: as §4

[18] = A CellTox Green Cytotoxicity Assay to monitor cytotoxicity in HEK293 cells - 16 hour (AID 1224888); also: nearly all actives have a fitted effect of over 35% in size; also: potency is read from the fitted curve at half-maximal effect
Summary of the method: as §2

[19] = qHTS RealTime-Glo MT Cell Viability Assay in HepG2 cells - 0 hour (AID 1224889); also: nearly all actives have a fitted effect of over 50% in size
Summary of the method: as §6

[20] = qHTS RealTime-Glo MT Cell Viability Assay in HepG2 cells - 16 hour (AID 1224885); also: nearly all actives have a fitted effect of over 50% in size
Summary of the method: as §6
% is scaled to controls: 0 for no effect and ±100 for the full control effect.

Nc1ccc(-c2ccc(N)c(N)c2)cc1N
inactive: Potency [1] | Potency [2] | Potency [3] | Potency [4] | max response [5] 10% | Potency [6] | Potency [7] | Potency [8] | Potency [9] | Potency [10] | Potency [11] | Potency [12] | Potency [13] | Potency [14] | Potency [15] | Potency [16] | Potency [17] | Potency [18] | Potency [19]

CC1(C)C(C=C(Cl)Cl)C1C(=O)OC(C#N)c1cccc(Oc2ccccc2)c1 (configuration not stated)
inactive: Potency [1] | Potency [2] | Potency [3] | Potency [4] | max response [5] -14.9% and 6.86% | Potency [6] | Potency [7] | Potency [8] | Potency [9] | Potency [10] | Potency [11] | Potency [12] | Potency [13] | Potency [14] | Potency [15] | Potency [16] | Potency [17] | Potency [18] | Potency [19]

CCCCOCCOP(=O)(OCCOCCCC)OCCOCCCC
inactive: Potency [1] | Potency [2] | Potency [3] | Potency [4] | max response [5] -16.9% | Potency [6] | Potency [7] | Potency [8] | Potency [11] | Potency [12] | Potency [13] | Potency [14] | Potency [15] | Potency [16] | Potency [17] | Potency [18] | Potency [19]

CCC(C)c1ccc(O)cc1 (configuration not stated)
active: Potency [2] 49.4 µM and 43.6 µM | Potency [6] 43.6 µM | Potency [9] 43.6 µM | Potency [10] 43.6 µM | Potency [12] 43.6 µM | Potency [14] 43.6 µM
inactive: Potency [1] | Potency [3] | Potency [4] | max response [5] -20.1% and -0.111% | Potency [8] | Potency [11] | Potency [13] | Potency [16] | Potency [17] | Potency [19]

Oc1ccc(-c2ccccc2)cc1
active: Potency [2] 19.2 µM | Potency [16] 21.9 µM
inactive: Potency [1] | Potency [4] | Potency [6] | Potency [7] | Potency [8] | Potency [11] | Potency [13] | Potency [15] | Potency [20] | Potency [18] | Potency [19]
inactive and 49 µM (active): Potency [9] | Potency [10] | Potency [14]
24.2 µM (active) and inactive: Potency [12]

CCCCC(CC)COC(=O)Cl (configuration not stated)
inactive: Potency [1] | Potency [3] | Potency [4] | max response [5] 2.04% | Potency [6] | Potency [7] | Potency [8] | Potency [9] | Potency [10] | Potency [11] | Potency [12] | Potency [13] | Potency [14] | Potency [15] | Potency [20] | Potency [16] | Potency [17] | Potency [18] | Potency [19]

N#Cc1cc(Br)c(O)c(Br)c1
inactive: Potency [1] | Potency [2] | Potency [3] | Potency [4] | max response [5] -28.3% and -19.4% | Potency [6] | Potency [7] | Potency [8] | Potency [9] | Potency [10] | Potency [11] | Potency [12] | Potency [13] | Potency [14] | Potency [15] | Potency [16] | Potency [17] | Potency [18] | Potency [19]

Nc1ccc(Cl)cc1N
inactive and 19.5 µM (active): Potency [13]
inactive and 21.9 µM (active): Potency [9]
inactive and 23.2 µM (active): Potency [14]
inactive and 40.4 µM (active): Potency [7]
inactive: Potency [1] | Potency [4] | Potency [8] | Potency [11] | Potency [20] | Potency [19]
active: Potency [2] 21.9 µM | Potency [6] 24.5 µM | Potency [10] 10.2 µM and 21.9 µM | Potency [12] 21.9 µM | Potency [15] 24.5 µM | Potency [17] 40.4 µM | Potency [18] 24.5 µM

OCC(O)CO
inactive: Potency [1] | Potency [3] | Potency [4] | max response [5] -4.06% and 6% | Potency [6] | Potency [7] | Potency [8] | Potency [9] | Potency [10] | Potency [11] | Potency [12] | Potency [13] | Potency [14] | Potency [15] | Potency [20] | Potency [16] | Potency [17] | Potency [18] | Potency [19]

Cc1ccc2c(c1N)C(=O)c1ccccc1C2=O
inactive: Potency [1] | Potency [2] | Potency [6] | Potency [7] | Potency [8] | Potency [9] | Potency [10] | Potency [11] | Potency [12] | Potency [13] | Potency [14] | Potency [15] | Potency [20] | Potency [18] | Potency [19]
active: Potency [3] 8.62 µM and 8.71 µM | Potency [5] 9.67 µM and 6.92 µM | Potency [16] 9.67 µM and 7.76 µM | Potency [17] 7.68 µM and 6.92 µM

C#CCOS(=O)OC1CCCCC1Oc1ccc(C(C)(C)C)cc1 (configuration not stated)
inactive: Potency [1] | Potency [6] | Potency [7] | Potency [9] | Potency [10] | Potency [11] | Potency [12] | Potency [13] | Potency [14] | Potency [15] | Potency [18] | Potency [19]
active: Potency [2] 21.9 µM | Potency [3] 17.4 µM and 19.5 µM | Potency [5] 7.77 µM and 21.9 µM | Potency [16] 15.5 µM and 19.5 µM | Potency [17] 17.4 µM

COP(=S)(OC)Oc1cc(Cl)c(Cl)cc1Cl
inactive: Potency [1] | Potency [2] | Potency [3] | Potency [4] | max response [5] -10.5% and -1.54% | Potency [6] | Potency [7] | Potency [8] | Potency [9] | Potency [10] | Potency [11] | Potency [12] | Potency [13] | Potency [14] | Potency [15] | Potency [16] | Potency [17] | Potency [18] | Potency [19]
